Source: PubChem
This is a sample that favours compounds with a hit; in the whole collection about 2.2% have one here.
GRK2 inh = human GRK2 inhibition via aptamer displacement; P25098; bead flow cytometry, FAM-aptamer displacement from GRK2; inhibition of aptamer binding, % at 10 µM; 330,000 tested, 0.59% active;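 active means inhibition of aptamer binding above 40%, roughly 3 SD of noise, on plates passing a quality check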;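 further: median bead fluorescence of bound FAM aptamer so fluorescent compounds give negative values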
NOD2-RIPK2 inh = inhibitors of human NOD2-RIPK2 interaction; O43353; CHO BLA complementation NOD2-RIPK2, CCF4 ratio; inhibition, % at 4.98 µM; 360,000 tested, 0.38% active; AID 624267; in the data active means inhibition above about 21%
Target sequence (O43353 whole entry, looked up): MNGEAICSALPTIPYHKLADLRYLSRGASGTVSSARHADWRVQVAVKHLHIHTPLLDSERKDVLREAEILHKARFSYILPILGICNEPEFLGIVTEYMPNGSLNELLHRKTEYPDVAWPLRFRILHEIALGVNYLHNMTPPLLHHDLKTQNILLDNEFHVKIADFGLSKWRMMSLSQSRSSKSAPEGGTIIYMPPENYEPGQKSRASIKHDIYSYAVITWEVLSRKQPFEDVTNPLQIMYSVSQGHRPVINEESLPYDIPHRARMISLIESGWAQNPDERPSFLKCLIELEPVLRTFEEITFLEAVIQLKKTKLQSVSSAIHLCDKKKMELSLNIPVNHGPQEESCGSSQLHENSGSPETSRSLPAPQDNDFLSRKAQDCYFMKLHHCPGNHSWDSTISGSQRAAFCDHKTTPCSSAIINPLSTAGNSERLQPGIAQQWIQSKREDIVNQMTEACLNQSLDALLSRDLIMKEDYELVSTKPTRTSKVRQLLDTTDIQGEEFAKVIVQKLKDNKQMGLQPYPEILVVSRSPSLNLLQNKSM
TLR4-MyD88 BLA = TLR4-MyD88 interaction inhibition in cells; HeLa CL3-4 TLR4/MyD88 BLA complementation, FRET ratio; 200,000 tested, 0.18% active; inhibition, % at 8.4 µM; in the data active means inhibition above about 25%
TLR9-MyD88 block = blocks human TLR9 binding to MyD88; inhibition, % at 4.98 µM; Q9NR96+Q99836; 340,000 tested, 0.21% active; CHO BLA complementation TLR9-MyD88, CCF4 FRET ratio;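 active means inhibition above the mean over all tested compounds plus 3 SD, cut at about 21% in these data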
ANO1 activ = activates or potentiates the mouse TMEM16A chloride channel | Q8BHY3 | HEK293 TMEM16A/YFP-H148Q/I152L, iodide quench fluorescence; stronger effect = lower value | B-score at 10 µM | 340,000 tested, 0.3% active | AID 623877;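 active means fluorescence-ratio B-score plate-corrected deviation score at least 3 library SD below zero, with starting fluorescence score within 5 deviations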;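 further: channel opened by trigger with iodide after compound preincubation; score built on the fluorescence ratio of max minus min over baseline; more negative score means more quench and so TMEM16A activation or potentiation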
TMEM16A inh = blocks the mouse calcium-activated chloride channel TMEM16A. normalized B-score (activity score, 25-100; higher = stronger inhibition) at 10 µM. Q8BHY3. 310,000 tested, 1.2% active. HEK293 TMEM16A/YFP iodide influx fluorescence, ionomycin;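 active means ratio plate-corrected score three or more library SD toward inhibition, starting fluorescence score within five deviations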;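 further: score derived from kinetic fluorescence span divided by baseline fluorescence per well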
NOD2-RIPK2 conf = NOD2-RIPK2 interaction inhibition confirmed | shares compounds with NOD2-RIPK2 inh | CHO cells, NOD2-RIPK2 BLA complementation, CCF4 FRET | inhibition, % at 4.98 µM | 1,200 tested, 70% active;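 active means mean inhibition across replicates above a set limit taken from the earlier primary screen, cut at about 21% in these data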
NOD2 BLA counter = hits BLA reporter in NOD2-RIPK2 inhibitor counterscreen; shares compounds with NOD2-RIPK2 inh; CHO BLA reporter, CCF4 FRET ratio; inhibition, % at 4.98 µM; 1,200 tested, 57% active; AID 624371;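 active means mean inhibition above the low-control mean inhibition plus three low-control SD, cut at about 11% in these data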
Each line names hits and unclear results; the compound was inactive in the other large screens (follow-up assays come after a bar, where shown).

CNc1c2cccc(C)c2nc2c(C(=O)NCCN(C)C)cccc12	NOD2-RIPK2 inh 41 (no result: GRK2 inh, TLR4-MyD88 BLA, TMEM16A inh) | NOD2-RIPK2 conf 58 | NOD2 BLA counter 29
COc1cc(CC(=O)NCC(C)(C)N2CCOCC2)cc(OC)c1OC	NOD2-RIPK2 inh 38.4 (no result: TLR4-MyD88 BLA) | NOD2-RIPK2 conf inactive | NOD2 BLA counter inactive
CCCOc1ccc(-c2c(C(=O)N/N=C(\C)c3cccs3)nnn2-c2nonc2N)cc1	none (no result: TLR4-MyD88 BLA)
CC(=O)Nc1c(Cl)cnn(-c2ccccc2)c1=O	NOD2-RIPK2 inh 21.5 (no result: TLR4-MyD88 BLA, TLR9-MyD88 block) | NOD2-RIPK2 conf inactive | NOD2 BLA counter inactive
CCCCCN(C(=O)CCC(=O)OCC(=O)N1CCCC(C)C1)c1c(N)n(CCCC)c(=O)[nH]c1=O (centres undefined)	none (no result: TLR4-MyD88 BLA)
COC(=O)c1sc(NC(=O)CN2CCN(c3cccc(Cl)c3)CC2)c(C(=O)OC)c1C	none (no result: GRK2 inh, TLR4-MyD88 BLA, TMEM16A inh)
CC(OC(=O)c1ccc(S(C)(=O)=O)c([N+](=O)[O-])c1)C(=O)NC1C2CC3CC(C2)CC1C3 (centres undefined)	NOD2-RIPK2 inh 25.0 (no result: GRK2 inh, TLR4-MyD88 BLA, TLR9-MyD88 block, ANO1 activ, TMEM16A inh) | NOD2-RIPK2 conf 65.1 | NOD2 BLA counter inactive
CCNC(=S)NNC(=O)c1csc2c1CCC(C)C2 (centres undefined)	none (no result: ANO1 activ)
CN(CC(=O)Nc1ccccc1Cl)C(=O)COC(=O)c1nc(Cl)c(Cl)c(Cl)c1Cl	NOD2-RIPK2 inh 23.9 (no result: TLR4-MyD88 BLA) | NOD2-RIPK2 conf 28.1 | NOD2 BLA counter inactive
Cc1nc2c(=O)n(C)c(=O)n(C)c2nc1Cl	NOD2-RIPK2 inh 24 | NOD2-RIPK2 conf 30 | NOD2 BLA counter inactive
O=C(Nc1ccc(F)c(Cl)c1)Nn1cnnc1	none (no result: TLR4-MyD88 BLA)
Cc1ccc(N(CC(=O)NC2CCCCC2)S(=O)(=O)c2cccs2)cc1	none (no result: TLR4-MyD88 BLA)
CCCn1c(N2CCN(CC(=O)c3c[nH]c4ccccc34)CC2)nc2c1c(=O)[nH]c(=O)n2C	none
Cc1cc(C)c(C)c(S(=O)(=O)NC2CCN(Cc3ccccc3)CC2)c1C	none
Cc1cc(N(C)N)nc(NC(=O)NS(=O)(=O)c2ccccc2Cl)n1	none (no result: TLR4-MyD88 BLA)
Cc1cccc(NC(=O)CNC(=O)Cc2ccc(S(=O)(=O)N3CCOCC3)s2)c1C	none (no result: TLR4-MyD88 BLA, TMEM16A inh)
CN(C)Cc1c(O)ccc2cc(-c3nc4ccccc4n3C)c(=O)oc12	NOD2-RIPK2 inh 31.4 (no result: TLR4-MyD88 BLA) | NOD2-RIPK2 conf 32.6 | NOD2 BLA counter 57.7
C=CCOc1cccc(C(=O)/C=C2/C(=O)Nc3ccccc32)c1	NOD2-RIPK2 inh 41.0 (no result: TLR4-MyD88 BLA) | NOD2-RIPK2 conf 39.2 | NOD2 BLA counter inactive
O=C(Nc1ccc2ccccc2c1)C(c1ccc(C(F)(F)F)cc1)n1c(=O)c(-c2cc3ccccc3[nH]2)nc2ccccc21 (centres undefined)	NOD2-RIPK2 inh 46 (no result: GRK2 inh, TLR4-MyD88 BLA, TLR9-MyD88 block, ANO1 activ, TMEM16A inh) | NOD2-RIPK2 conf 40 | NOD2 BLA counter 65
COC(=O)[C@]12CCCCC=C1N(CCC1=CCCCC1)C(=O)[C@H](CC(=O)N1CCCCC1)C2	none (no result: GRK2 inh, TLR4-MyD88 BLA, TLR9-MyD88 block, ANO1 activ, TMEM16A inh)
C=C1C(=O)OC2CC1C(O)CC(C)=CCCC(C)=CC(O)CC2C (centres undefined)	NOD2-RIPK2 inh 23 (no result: GRK2 inh, TLR4-MyD88 BLA, TMEM16A inh) | NOD2-RIPK2 conf inactive | NOD2 BLA counter 13
CCN(C(=O)c1cn(CC)c(=O)c2cc(OC)c(OC)cc12)c1ccccc1C	none
S=c1[nH]nc(-c2cc3c(s2)-c2ccccc2CC3)o1	NOD2-RIPK2 inh 30.4 | NOD2-RIPK2 conf 25.4 | NOD2 BLA counter 38.5
Cc1ccc(S(=O)(=O)C(C#N)c2nc3ccccc3nc2N2CCN(C)CC2)cc1 (centres undefined)	none
C=CCNC1=C(Cl)C(=O)N(c2cccc(Cl)c2Cl)C1=O	NOD2-RIPK2 inh 22 | NOD2-RIPK2 conf inactive | NOD2 BLA counter inactive
N#Cc1c2ccc(O)cc2n2ccccc12	NOD2-RIPK2 inh 22 | NOD2-RIPK2 conf 21 | NOD2 BLA counter 26
